Source: PubChem BioAssay
SW480 rerep – inducers of DNA re-replication in SW480 colon cancer cells; SW480 DNA re-replication, Hoechst DNA content imaging, 48 h; Potency, µM (series often up to 46.1 µM), for inactives: at the top dose re-replication activation, actives largely listed as activators; 340,000 compounds, 1.8% hits; AID 624297; note: potency is the fitted concentration of half-maximal effect; % of control where 0% means no effect; nearly all actives have a fitted effect of over 55% in size
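DNA re-replication was detected as more nuclei of elevated Hoechst intensity after 48 hr exposure to compound (23 nL pinned per well of 250 cells).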
Chronic BCR inh – chronic active BCR signaling inhibition | ABC-DLBCL IkBa-CBG/CBR reporter, luminescence ratio, 4 h | Potency, µM (top dose mostly 46.1 µM), for inactives: at the highest dose activity change, negative = inhibition, hits mostly inhibitors | 340,000 compounds, 0.05% hits; active = well fitted inhibition curve with a large enough effect in the signal ratio, with a control signal flat, not every such curve was filed as active; inconclusive = small, poorly fitted or top-dose-only effect, or effect the other way, or a change in a side signal; the % refers to the signal ratio;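 note: potency is the fitted concentration of half-maximal effect; plate controls were basal doxycycline-induced cells for no effect and cells given 10 µM MG132 for full effect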
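TMD8 ABC-DLBCL cells carrying doxycycline-inducible green luciferase fused to IkappaBalpha plus unfused red luciferase were exposed to compounds (up to 46 uM) for 4 hrs at 37C. Activity came from the overlap-corrected green/red luminescence ratio.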
TDP1 cell CPT – DT40-hTDP1 cell growth loss with CPT; chicken DT40 Tdp1-/-;hTDP1 cells + 20 nM CPT, ATP luminescence, 48 h; Potency, µM (highest dose often 46.2 µM), without a hit: top-dose activity change, negative = growth inhibition, most hits filed as inhibitors; 420,000 compounds, 12% hits; note: potency is the fitted concentration of half-maximal effect; % is set by controls: 0 for no effect and ±100 for the full control effect; nearly all actives have a fitted effect of over 55% in size
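Chicken DT40 Tdp1-/- cells complemented with human TDP1, 400 cells/well, exposed to compounds plus 20 nM camptothecin for at least 48 h at 37 C; viability read as ATP content by CellTiter-Glo luminescence.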
TDP1 cell noCPT – qHTS for Inhibitors of human tyrosyl-DNA phosphodiesterase 1 (TDP1): qHTS in cells in absence of CPT; DT40 Tdp1-/- hTDP1 cells, no CPT, ATP luminescence, 48 h; Potency, µM (highest dose often 46.2 µM), for inactives: at the top dose activity change, negative = growth inhibition, hits mostly inhibitors; 420,000 compounds, 15% hits; AID 686978, 2013; note: potency is the fitted concentration of half-maximal effect; % is set by controls: 0 for no effect and ±100 for the full control effect; nearly all actives have a fitted effect of over 55% in size
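Cells were dispensed at 400 per well, compounds added by pin tool, plates incubated ≥48 hr at 37 °C, then CellTiter-Glo added for 30 min at room temperature before luminescence reading. Line: DT40 Tdp1-/- complemented with hTDP1; camptothecin omitted.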
IL1B secr inh – inhibitors of inflammasome signaling (IL-1 beta secretion); 360,000 compounds, 4.7% hits; activity change, % at 57.5 µM; AID 743279; THP-1 LPS/ATP IL-1B secretion, AlphaLISA, 16 h; hits give low values; in the data active = activity change below about -50%; inconclusive = mostly about -30% to -49%; note: % is set by controls: 0 for no effect and ±100 for the full control effect
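THP-1 cells pretreated 1 hr with compounds (up to 57.5 uM final), then stimulated with LPS (250 ng/mL final) plus ATP (1.25 mM final); secreted IL-1B measured by AlphaLISA after 16 hr, decreased signal indicating inhibition.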
MCF10A rerep – DNA re-replication induction in MCF 10a cells; MCF 10A DNA re-replication, Hoechst nuclear intensity, 48 h; Potency, µM (highest dose often 46.1 µM), without a hit: at the top dose activity, positive = re-replication, actives largely listed as activators; 350,000 compounds, 2.9% hits; AID 624296; note: potency is the fitted concentration of half-maximal effect; % of control where 0% means no effect; nearly all actives have a fitted effect of over 50% in size
Active calls of the source: *; ? = inconclusive; . = no result given; [ ] = dose if it differs, or a comment. Most compounds without a hit are left out; they make up all but 19% or so of the library. Unless noted, calls come from the whole dose curve; as a rule, active = well fitted curve in the direction sought with a large enough effect; inconclusive = small, poorly fitted or top-dose-only effect, or another doubt; inactive = no such curve, though single readings can be large; an effect the other way counts as inactive or inconclusive.

SMILES	SW480 rerep	Chronic BCR inh	TDP1 cell CPT	TDP1 cell noCPT	IL1B secr inh	MCF10A rerep
COc1ccccc1NC(=O)c1ccccc1-c1nc(-c2ccccc2OC)no1	24%	?	14µM*	6.3µM*	-3	-2%
CCOc1ccc2nc3c(cc2c1)CN(CCCO)C(=NCCOC)S3	0%	-3%	?	15µM*	?	?
COC(=O)[C@@]1(Cc2ccccc2)[C@@H]2C(=CC(=O)[C@H]2CC(=O)C(=O)N(C)C)CN1C(=O)c1ccccc1	?	?	9.2µM*	8.2µM*	-105*	26µM*
CN1/C(=C\C(=O)CSc2ncn[nH]2)C(C)(C)c2ccccc21	-7%	-10%	?	?	15	-3%
CCn1c(-c2ccccc2)csc1=Nc1ccc(O)cc1	4%	?	?	?	-95*	18%
Cc1ccc(C)c(OCc2cc(C(=O)N3CCN(c4ccccc4)CC3)no2)c1	-7%	7%	?	-2%	34	5%
CCC1=C(c2ccc(C)cc2)S(=O)(=O)N=C1N1CCC(C(=O)N2CCCCC2)CC1	.	.	-30%	?	.	.
CCC(=O)Nc1nc2ccccc2n1Cc1ccc(C)cc1	0%[9.22 µM]	4%	12µM*	10µM*	16	18%
CSc1ccc(CN2CCC(C)(Oc3ccccc3C)C2)cc1 (configuration not stated)	.	.	?	?	46	.
Cn1c(SCC(=O)c2ccccc2)ncc(C(=O)Nc2ccccc2)c1=O	-2%	-1%	?	21µM*	15	4%
COc1ccc(N2CCN(C(=O)c3oc4ccccc4c3NC(=O)Cc3cccc(OC)c3)CC2)cc1	-25%	3%	?	?	-22	5%
CCOc1ccccc1NC(=O)CCn1c(-c2ccc(OC)cc2)cc(C(C)=O)c1C	.	-28%	?	?	.	.
Cc1ccc(S(=O)(=O)CCC(=O)N2CCN(c3ccccc3O)CC2)cc1	9.2µM*	1%	-15%	3%	?	?
O=C(COc1ccccc1)NCC(=O)N1CCCC(C(F)(F)F)C1 (configuration not stated)	-50%	.	-7%	-6%	13	4%
c1nc(NCC2(N3CCOCC3)CCCCC2)c2ccsc2n1	-2%	1%	12µM*	18µM*	3	15%
CC[C@@]1(C(=O)OC)N[C@H](CN(C)C(=O)COC)[C@@H]2C(=O)N(Cc3ccccc3)C(=O)[C@@H]21	7%[9.22 µM]	0%	-11%	9%	15	3%
CCCCC1=CC2=C(c3ccco3)C(=O)C(C)(OC(=O)c3ccc(OC)cc3)C(=O)C2=CN1CC1CC1 (configuration not stated)	?	-4%	8.2µM*	18µM*	-21	0%
O=C(O)c1ccccc1-c1ccccc1C(=O)NNc1ccccc1	18µM*	?	-15%	1%	8	3%
CC1(C(=O)Nc2ccc3c(c2)OCCO3)CN(S(C)(=O)=O)CC(=O)N1CCCn1ccnc1 (configuration not stated)	.	.	-1%	12%	?	.
CCOc1ccc(S(=O)(=O)N2CCN(C(=O)c3cc(-c4ccccc4)nn3-c3ccccc3)CC2)cc1	2%	-1%	?	?	-12	14%
COc1cc(NC(=O)c2ccc(C)cc2)c(OC)cc1NC(=O)CN1CCOCC1	-4%	2%	?	16µM*	-19	16%
COc1ccc(C(=O)NCC(c2ccc3c(c2)OCO3)N2CCN(c3ccccc3F)CC2)cc1 (configuration not stated)	.	.	7.3µM*	5.2µM*	.	.
CCOc1cc(CNCCc2ccccc2)ccc1OCC(=O)NC(C)(C)C	?	4%	18µM*	21µM*	-18	?
CC(C)C(=O)NCCc1nc2ccccc2n1C	-5%	?	-2%	-1%	-8	-4%
Cc1nc(NC(=O)CCc2ccccc2)sc1C	?	?	?	?	-20	?
SMILES	SW480 rerep	Chronic BCR inh	TDP1 cell CPT	TDP1 cell noCPT	IL1B secr inh	MCF10A rerep
CC1CCN(c2nn3c(=O)c(C(=O)NCCc4ccc(Cl)cc4)cnc3s2)CC1	.	.	?	-3%	.	.
CC(=O)Nc1ccc(C=NN=C2c3ccccc3-c3ccccc32)cc1	1%	.	26µM*	?	4	?
C=CCn1c(SCC(=O)c2cccs2)nnc1-c1cccc(OC)c1	-7%	-4%	-13%	-25%	16	26%
CCOc1ccc(NC(=O)Cn2c(CCC(=O)O)ccc2-c2ccc(Cl)cc2)cc1	.	.	-1%	-4%	.	.
COc1ccc(-c2cc3nc(C)n(N)c(=O)c3s2)cc1	-10%	?	5.8µM*	5.8µM*	-15	9%
Cc1cccc(NC(=O)c2c(NC(=O)c3ccco3)sc3c2CCC(C(C)(C)C)C3)c1 (configuration not stated)	.	.	5%	-2%	.	.
Cc1cc(C)cc(NC(=O)CSc2nc3c(oc4ccccc43)c(=O)n2-c2ccccc2)c1	3%	?	-16%	?	-14	14%
CCOc1ccc2nc(CN3CCN(Cc4ccccc4OCC)C(CCO)C3)ccc2c1 (configuration not stated)	10%	-4%	23µM*	26µM*	-70*	?
CN1/C(=C\C(=O)c2ccco2)C(C)(C)c2ccccc21	23µM*	5%	2.6µM*	3.7µM*	?	?
COc1ccc(NC(=O)CN(C)C(=O)c2c(-c3c(F)cccc3Cl)noc2C)cc1	-2%	1%	5%	-1%	-1	1%
O=C(c1cn(-c2ccccc2)nc1-c1ccc(F)cc1)N1CCOCC1	-2%	-6%	-1%	1%	-12	23%
Cc1cccc(CN2CCN(CC(=O)NCc3ccc(Cl)cc3)C2=O)c1	.	.	1%	?	.	.
CC(=O)c1ccc(C(=O)N2CCC(CO)(Cc3cccc(C(F)(F)F)c3)CC2)cc1	-3%	-4%	?	?	-16	1%
COCCNc1nc2c(c(=O)n(C)c(=O)n2C)n1Cc1cccc(C(F)(F)F)c1	8%	-1%	3.3µM*	3.7µM*	-18	7%
CN(Cc1ccccc1)c1ccc(C(CC(N)=O)NC(=O)Cc2ccc(Br)cc2)cc1[N+](=O)[O-] (configuration not stated)	?	1%	?	?	25	-88%
COc1cc(C)c2ccccc2n1	.	.	-6%	-1%	.	.
CCC(=O)c1ccc2c(c1)OCCO2	4%	?	-21%	3%	-6	-4%
CCOc1ccc(N2C(=O)CC(N)C2=O)cc1 (configuration not stated)	?	?	1.8µM*	2.6µM*	11	18µM*
